# Measurements: PubChem BioAssay (NCI)
# About 83,000 compounds went through this panel and 20% of them were active in at least one assay; those are over-represented in the sample as a whole.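 For each line, cells grew in 96-well plates with the test compound present at a single concentration for 48 hours.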 Calls of active or inactive are those of the source. The calls were made as follows: active = growth percent below 10; inactive = the rest.
# Test system: CCRF-CEM leukemia
# Test: NCI-60 one-dose screen, 48 h (100 = growth as untreated, 0 = no growth, -100 = all killed)
# Conditions: 10 µM unless noted
row,SMILES,growth
1,COc1ccc2c(c1)c(-c1nc(-c3c[nH]c4ncccc34)cs1)cn2CCN,55.8% (inactive)
2,C=C(C)[C@@H]1CC[C@]2(C(=O)N3CCCNCC3)CC[C@]3(C)[C@H](CC[C@@H]4[C@@]5(C)CCC(=O)C(C)(C)[C@@H]5CC[C@]43C)[C@@H]12,84.2% (inactive)
3,Cc1ccc(NC2CC(=O)N(c3c(C)cc(C)cc3C)C2=O)c(C)c1 (stereo not given),88.6% (inactive)
4,CC1c2ccccc2N(S(=O)(=O)c2ccccc2)C1C (stereo not given),78.2% (inactive)
5,Nc1ccc(Cl)cn1,107% (inactive)
6,CCc1nnc(NC(=O)c2ccoc2COc2ccccc2)s1,39.3% (inactive)
7,Nc1c2c(nc3ccc(Br)cc13)CC(c1ccccc1)CC2=O (stereo not given),19.7% (inactive)
8,CC(C)(C)n1cc(-c2ccnc(NCCCNS(=O)(=O)c3ccc(Cl)cc3)c2)c(-c2cccc(F)c2)n1,66.7% (inactive)
9,COc1cc(/C=N/NC(=S)NNC(=S)NC2CCCCC2)cc(OC)c1OC,88.7% (inactive)
10,COc1ccc2[nH]c(-c3ccc(Cl)cc3)cc(=O)c2c1,36.3% (inactive)
11,Cc1cc(N(CCCNc2ccnc3cc(Cl)ccc23)Cc2ccco2)nc(Cl)n1,67.3% (inactive)

# Test system: MOLT-4 leukemia
# Test: as above
# Conditions: 10 µM unless noted
row,SMILES,growth
1,COc1cc2c3c(c4c5ccccc5[nH]c4c2c(OC)c1OC)C(=O)N(O)C3=O,1.38% (active)
2,Cc1cc2nc3c4cc(O)ccc4n(CCN(C)C)c3nc2cc1C,1.9% (active)
3,Cc1csc(Nc2nc(-c3ccc(Cl)cc3)nc(C(Cl)(Cl)Cl)n2)n1,84.4% (inactive)
4,Cc1cc(C)nc(NC(N)=NCCc2ccccc2)n1,47.7% (inactive)
5,COc1cc(-c2c(C#N)c(-c3cccs3)nc3c2c(-c2ccccc2)nn3-c2ccccc2)ccc1O,59.9% (inactive)
6,CN1CCN(c2ccc3nc(-c4[nH]ncc4Nc4ncnc5c4OCCCN5)[nH]c3c2)CC1,-22.5% (active)
7,COC(=O)[C@]12CC[C@@H](C)[C@H](C)[C@@H]1C1=CC[C@@H]3[C@@]4(C)C[C@@H](O)[C@H](O)[C@@](C)(CO)C4=CC[C@@]3(C)[C@]1(C)CC2,-47.4% (active)
8,O=C(NO)c1ccc(Cn2c(=O)n(-c3ccccc3)c(=O)c3ccccc32)cc1,-2.07% (active)
9,COC(=O)[C@]12CC[C@@H](C)[C@H](C)[C@@H]1C1=CC(=O)[C@@H]3[C@@]4(C)C[C@@H](O)[C@H](O)[C@@]5(C)COC(=C45)C[C@@]3(C)[C@]1(C)CC2,24.6% (inactive)
10,Cn1cc(-c2csc(-c3cn(CCN)c4ccc(F)cc34)n2)c2cccnc21,12.1% (inactive)
11,CN(C)CCCCC(C(=O)CBr)(c1ccccc1)c1ccccc1,0.308% (active)
12,CC/C=C\C[C@H]1CC=C2C(=O)C=C[C@@H]2CC=CCCCC(=O)O[C@@H](CCCCC)CC=C2C(=O)C=C[C@@H]2CC=CCCCC(=O)O[C@@H](CCCCC)CC=C2C(=O)C=C[C@@H]2CC=CCCCC(=O)O[C@@H](CCCCC)CC=C2C(=O)C=C[C@@H]2CC=CCCCC(=O)O1,4.01% [7.9 µM] (active)
13,Clc1ccc2c(NCCNc3nc(-c4ccccc4)cc(-c4ccccc4)n3)ccnc2c1,-32.2% (active)
14,Cc1ccc(N(CC(=O)Nc2ccc(S(=O)(=O)N3CCC(N4CCCC4)CC3)cc2)S(=O)(=O)c2ccc(Cl)cc2)cc1,2.28% (active)
15,Oc1ccc(Nc2ccccc2)cc1,88.6% (inactive)
16,CCCCCCCCNc1cccc2c1C(=O)c1ccccc1C2=O,90.5% (inactive)
17,Cc1cc(N(CCCNc2ccnc3cc(Cl)ccc23)Cc2ccco2)nc(N2CCN(C)CC2)n1,37.6% (inactive)
18,C=C1C(=O)O[C@H]2[C@H]1CC/C(Cn1cc(-c3ccc(OC)cc3)nn1)=C\CC[C@@]1(C)O[C@@H]21,-32.9% (active)
19,O=c1[nH]c2c3ccncc3cc(-c3cccc(Cl)c3)c2c2cnccc12,76.9% (inactive)
20,O=C1CNCCN1,94% (inactive)

row,SMILES,growth
1,COc1ccc(/C=C/C(=O)NCC(C)O)cc1 (stereo not given),109% (inactive)
2,O=C1Nc2ccccc2/C1=C/c1cn(CCCn2c3ccccc3c(=O)c3ccccc32)c2ccccc12,77.7% (inactive)
3,Cn1cc(-c2csc(-c3c[nH]c4ccc(F)cc34)n2)c2cccnc21,46.7% (inactive)
4,Cc1cc(Cl)nc(N(CCCNc2ccnc3cc(Cl)ccc23)Cc2ccco2)n1,-1.04% (active)
5,COc1cc(/C=C/c2cc(/C=C/c3ccc(O)c(OC)c3)n(-c3ccc(Cl)cc3)c(=O)n2)ccc1O,43% (inactive)
6,CC1(c2ccccc2)OC1C(=O)O (stereo not given),101% (inactive)
7,COc1cc(/C=C2\C(=O)N(CC(O)COc3cc(O)c4c(=O)cc(-c5ccccc5)oc4c3)c3ccccc32)cc(OC)c1O (stereo not given),63.8% (inactive)
8,Oc1cccc2oc(=S)[nH]c12,99.5% (inactive)
9,COc1ccc2c(c1)c(-c1nc(-c3c[nH]c4ncccc34)cs1)cn2CCN,46.4% (inactive)
10,C=C(C)[C@@H]1CC[C@]2(C(=O)N3CCCNCC3)CC[C@]3(C)[C@H](CC[C@@H]4[C@@]5(C)CCC(=O)C(C)(C)[C@@H]5CC[C@]43C)[C@@H]12,63.3% (inactive)
11,Cc1ccc(NC2CC(=O)N(c3c(C)cc(C)cc3C)C2=O)c(C)c1 (stereo not given),94.6% (inactive)
12,CC1c2ccccc2N(S(=O)(=O)c2ccccc2)C1C (stereo not given),75.1% (inactive)
13,Nc1ccc(Cl)cn1,102% (inactive)
14,CCc1nnc(NC(=O)c2ccoc2COc2ccccc2)s1,25.3% (inactive)
15,Nc1c2c(nc3ccc(Br)cc13)CC(c1ccccc1)CC2=O (stereo not given),29.3% (inactive)
16,CC(C)(C)n1cc(-c2ccnc(NCCCNS(=O)(=O)c3ccc(Cl)cc3)c2)c(-c2cccc(F)c2)n1,55.1% (inactive)
17,COc1cc(/C=N/NC(=S)NNC(=S)NC2CCCCC2)cc(OC)c1OC,73.8% (inactive)
18,COc1ccc2[nH]c(-c3ccc(Cl)cc3)cc(=O)c2c1,99.2% (inactive)
19,Cc1cc(N(CCCNc2ccnc3cc(Cl)ccc23)Cc2ccco2)nc(Cl)n1,43.4% (inactive)
